Results: PubChem BioAssay (NCATS)
“And” between values parts separate entries of the source, which are not always exact repeats. Identical values can stand only once. Results filed as inconclusive are left out. The source made the active and inactive calls. Unless noted, calls follow the shape of the dose curve; as a rule, active = well fitted curve in the direction sought with a large enough effect; inconclusive = small, poorly fitted or top-dose-only effect, or another doubt; inactive = no such curve, though single readings can be large; an effect the other way counts as inactive or inconclusive. Peptide text beside a SMILES is read from it.

Tests used:
[1] = target: Voltage-gated inwardly rectifying potassium channel KCNH2 (Homo sapiens) (UniProt Q12809); assay: qHTS Assay for Small Molecule Inhibitors of the Human hERG Channel Activity (AID 588834);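 also: lower thallium flux fluorescence means stronger hERG block; nearly all actives have a fitted effect of over 50% in size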; also: potency is read from the fitted curve at half-maximal effect
Method in brief: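 Measured: FluxOR fluorescence after thallium stimulation in U2OS cells transduced with hERG by baculovirus. Compounds pre-incubated around 10 min; medium Opti-MEM with 2% FCS. AC50 from Hill equation.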

[2] = target: Vitamin D3 receptor (Homo sapiens) (UniProt P11473); assay: qHTS assay for small molecule antagonists of vitamin D receptor signaling (AID 588541; calls by dose curve;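 also: receptor activated by calcitriol during compound treatment; % is scaled to controls: 0 for no effect and ±100 for the full control effect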)
Method in brief: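 Antagonist-mode beta-lactamase reporter assay: HEK293T VDR-UAS-bla cells were exposed to titrated compound alongside 1-alpha,25-dihydroxyvitamin D3 at 3 nM final for 16 h. Values were normalized to the 50 nM agonist control and DMSO basal, with IC50 and efficacy from Hill equation fits.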

[3] = target: Vitamin D3 receptor (Homo sapiens) (UniProt P11473); assay: qHTS assay for small molecule agonists of vitamin D receptor signaling (AID 588543; calls by dose curve;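 also: 0% = DMSO basal and 100% = reference agonist control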)
Method in brief: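 qHTS in agonist mode: compound titrations stimulate a VDR-driven β-lactamase reporter in HEK293T cells over 16 h at 37 °C. Response normalized to 50 nM 1α,25-dihydroxyvitamin D3 = 100%, DMSO = 0%; Hill fitting gives EC50 and maximal response.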

[4] = target: Thyroid hormone receptor beta (Homo sapiens) (UniProt P10828); assay: qHTS assay for small molecule agonists of thyroid hormone receptor beta signaling (AID 588545; calls by dose curve)
Method in brief: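 Cells (2500/well) were seeded, incubated 4 hrs at 37 C, dosed with a compound series, incubated 18 hrs, loaded with CCF4 dye for 2 hrs at RT, then read for fluorescence. Data were scaled between DMSO (0%) and 10 nM T3 (100%).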

[5] = qHTS assay for small molecule antagonists of retinoid X receptor alpha signaling (AID 588546); conditions: HEK293T RXRa-UAS-bla, beta-lactamase ratio, antagonist mode; measured here: W530 green channel, cytotoxicity proxy;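 also: cells stimulated with 9-cis-retinoic acid as agonist; % is scaled to controls: 0 for no effect and ±100 for the full control effect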
Method in brief: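 Beta-lactamase reporter inhibition, read as CCF4 fluorescence ratio (ex 405, em 460/530 nm) after 2 h at RT. HEK293T UAS-bla cells, 2500/well, were stimulated with 9-cis-RA at 500 or 100 nM final alongside test compound for 18 h at 37 C.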

[6] = target: Thyroid hormone receptor beta (Homo sapiens) (UniProt P10828); assay: qHTS assay for small molecule antagonists of thyroid hormone receptor beta signaling (AID 588547; active = well fitted inhibition curve with a large enough effect in the signal ratio, with a control signal flat, not every such curve was filed as active; the % refers to the signal ratio;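 also: cells stimulated with 0.4 nM T3 agonist during compound exposure; % is scaled to controls: 0 for no effect and ±100 for the full control effect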); conditions: TR-UAS-bla HEK293, beta-lactamase ratio, antagonist mode, 18 h
Method in brief: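 Inhibition of T3-driven (0.4nM final) beta-lactamase reporter activity was measured over 0.59 nM to 92 uM compound after 18 h at 37 C. The cells were GripTite HEK293 TR-UAS-bla in charcoal/dextran-stripped serum, with CCF4 ratio read-out and IC50 from Hill fits.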

[7] = Cytotoxicity counterscreen for NFkB agonists and antagonists (AID 624476); also: potency is read from the fitted curve at half-maximal effect
[8] = qHTS Assay for Identification of Small Molecule Antagonists for NFkB Signaling Pathway. (AID 624479; calls by dose curve;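 also: pathway stimulated with TNF alpha; % is scaled to controls: 0 for no effect and ±100 for the full control effect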)
[9] = Cell Proliferation Assay against the TMD8 Cell Line (AID 651645); conditions: TMD8 DLBCL cell line proliferation/viability; at 46.1 µM (top of the series) unless noted;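 also: cells exposed to compound for 48 h before reading; 100% = DMSO and 0% = 9.2 µM bortezomib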
Method in brief: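 Seed log-phase TMD8 cells in RPMI containing 5% FBS, add compounds at once, incubate 48 hours at 37C. Equilibrate to room temperature, add CellTiter-Glo, read luminescence after 15 minutes and express relative to DMSO and bortezomib controls.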

[10] = qHTS assay for small molecule agonists of retinoid X receptor alpha signaling (AID 588544; calls by dose curve); conditions: HEK293T RXRa-UAS-bla, beta-lactamase reporter, 18 h; 530 nm emission
[11] = target: Retinoic acid receptor RXR-alpha (Homo sapiens) (UniProt P19793); assay: as above
[12] = target: Luciferin 4-monooxygenase (Photinus pyralis) (UniProt P08659); assay: Biochemical firefly luciferase enzyme assay for NPC (AID 624030);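 also: purified P. pyralis luciferase at 10 nM with luciferin and ATP substrate; 0% = DMSO and -100% = full luciferase inhibition by PTC124 control; nearly all actives have a fitted effect of over 70% in size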
Method in brief: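 Direct inhibition of firefly luciferase enzyme (10 nM final, 50 mM Tris Acetate) assessed by luminescence within 5 minutes. Percent activity scaled between DMSO and PTC124 positive control, with concentration-effect curves classified by fit quality and response.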

[13] = S16 Schwann cell viability assay (CellTiter-Glo assay) (AID 624031); also: nearly all actives have a fitted effect of over 70% in size; also: potency is read from the fitted curve at half-maximal effect
Method in brief: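 Counter-screen for cytotoxicity: parental S16 rat Schwann cells lacking the PMP22 reporters, treated 24 h with compound, viability from cellular ATP by CellTiter-Glo luminescence, normalized to DMSO (0%) and no-cell wells.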

[14] = S16 Schwann cell PMP22 intronic element firefly luciferase assay (AID 624032); also: nearly all actives have a fitted effect of over 30% in size; also: potency is read from the fitted curve at half-maximal effect
Method in brief: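 Luciferase reporter of PMP22 intronic-element expression in stably transfected S16 rat Schwann cells, read by ONE-Glo luminescence after 24 h compound exposure at 37 C. Activity scaled between DMSO (0%) and positive-control PTC124; concentration-effect curves quality-classified.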

[15] = target: Glucagon-like peptide 1 receptor (Homo sapiens) (UniProt P43220); assay: qHTS of GLP-1 Receptor Agonists: LOPAC Validation (AID 624148);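 also: luminescence from a luciferase reporter switched on by cAMP; 0% is about no effect; higher luminescence signal means agonism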
Method in brief: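 Agonism scored as increased luciferase luminescence driven by cAMP in HEK293 clones carrying GLP-1R. Cells settled 12 hours, received compound for 4-6 hr at 37 deg C, 5% CO2, and were read after 12 min detection reagent at RT.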

[16] = qHTS of Nrf2 Activators: LOPAC Validation (AID 624149); also: 0% is about no effect
Method in brief: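 Luminescence read-out of ARE-luciferase activation: AREc32_Fluc cells treated with compounds for 24 hr at 37 deg C, then lysed with Steady-Glo for 30 min at room temperature before reading.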

[17] = HTS Assay for Allosteric Antagonists of the Human D2 Dopamine Receptor: Hit Validation in HTRF (AID 624455)
Method in brief: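 First, antagonism was screened by calcium flux in a force-coupled, inducible Hek293 Trex D2 line challenged with EC80 dopamine. Hits then went into an HTRF assay in cells stably expressing D1, testing inhibition of the D1 response.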

[18] = S16 Schwann cell PMP22 intronic element beta-lactamase assay (AID 624044; calls by dose curve; also: nearly all actives have a fitted effect of over 15% in size; also: potency is read from the fitted curve at half-maximal effect)
Method in brief: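 Rat S16 Schwann cells with beta-Lac driven by a PMP22 intronic element, compound-treated 24 h at 37 °C. LiveBLAzer FRET B/G read: 460 nm normalized to potassium clavulanate vs DMSO; 535 nm FRET as viability; concentration-effect curves classified.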

[19] = target: Glutaminase kidney isoform, mitochondrial (Homo sapiens) (UniProt O94925); assay: qHTS for Inhibitors of Glutaminase (GLS): LOPAC Validation (AID 624146);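 also: glutamate product detected by oxidase and peroxidase coupled Amplex red fluorescence gain; % is scaled to controls: 0 for no effect and ±100 for the full control effect; nearly all actives have a fitted effect of over 60% in size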
Method in brief: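 Coupled fluorescence readout: glutamate oxidase/HRP/Amplex Red detect glutamate formed by hKGA from L-glutamine (1 mM solution added). Buffer 45 mM KH2PO4 pH 8.2, 0.02% Tween-20; reads at t0 and 30 min RT.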

Chain of Glucagon-like peptide 1 receptor (Homo sapiens) (P43220 whole entry, looked up): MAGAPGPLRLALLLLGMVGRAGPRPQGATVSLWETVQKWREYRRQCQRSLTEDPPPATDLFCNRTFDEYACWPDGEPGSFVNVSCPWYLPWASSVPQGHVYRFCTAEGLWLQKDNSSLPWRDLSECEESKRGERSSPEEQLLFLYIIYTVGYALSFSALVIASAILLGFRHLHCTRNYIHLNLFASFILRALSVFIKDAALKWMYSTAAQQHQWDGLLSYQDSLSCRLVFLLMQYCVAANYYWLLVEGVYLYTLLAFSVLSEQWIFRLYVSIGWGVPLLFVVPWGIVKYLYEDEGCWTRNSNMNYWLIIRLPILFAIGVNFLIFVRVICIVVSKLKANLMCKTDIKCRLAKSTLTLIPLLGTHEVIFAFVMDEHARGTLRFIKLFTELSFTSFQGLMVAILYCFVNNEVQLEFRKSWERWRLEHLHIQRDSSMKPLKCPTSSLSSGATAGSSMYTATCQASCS
Chain of Luciferin 4-monooxygenase (Photinus pyralis) (P08659 whole entry, looked up): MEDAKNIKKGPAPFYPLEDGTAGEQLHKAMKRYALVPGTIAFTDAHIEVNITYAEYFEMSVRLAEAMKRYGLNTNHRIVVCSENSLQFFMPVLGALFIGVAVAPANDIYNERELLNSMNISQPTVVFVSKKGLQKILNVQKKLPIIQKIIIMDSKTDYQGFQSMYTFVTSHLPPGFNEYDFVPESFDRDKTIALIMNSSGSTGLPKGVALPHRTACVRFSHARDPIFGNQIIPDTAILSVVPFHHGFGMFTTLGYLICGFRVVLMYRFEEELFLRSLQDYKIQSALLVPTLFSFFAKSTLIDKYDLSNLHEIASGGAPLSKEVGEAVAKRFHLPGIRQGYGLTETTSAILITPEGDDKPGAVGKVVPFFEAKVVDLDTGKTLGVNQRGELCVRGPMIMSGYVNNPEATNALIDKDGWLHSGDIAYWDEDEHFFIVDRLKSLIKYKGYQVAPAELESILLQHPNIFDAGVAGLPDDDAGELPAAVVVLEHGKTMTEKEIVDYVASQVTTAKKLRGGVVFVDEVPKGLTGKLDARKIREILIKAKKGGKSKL
Chain of Voltage-gated inwardly rectifying potassium channel KCNH2 (Homo sapiens) (Q12809 whole entry, looked up): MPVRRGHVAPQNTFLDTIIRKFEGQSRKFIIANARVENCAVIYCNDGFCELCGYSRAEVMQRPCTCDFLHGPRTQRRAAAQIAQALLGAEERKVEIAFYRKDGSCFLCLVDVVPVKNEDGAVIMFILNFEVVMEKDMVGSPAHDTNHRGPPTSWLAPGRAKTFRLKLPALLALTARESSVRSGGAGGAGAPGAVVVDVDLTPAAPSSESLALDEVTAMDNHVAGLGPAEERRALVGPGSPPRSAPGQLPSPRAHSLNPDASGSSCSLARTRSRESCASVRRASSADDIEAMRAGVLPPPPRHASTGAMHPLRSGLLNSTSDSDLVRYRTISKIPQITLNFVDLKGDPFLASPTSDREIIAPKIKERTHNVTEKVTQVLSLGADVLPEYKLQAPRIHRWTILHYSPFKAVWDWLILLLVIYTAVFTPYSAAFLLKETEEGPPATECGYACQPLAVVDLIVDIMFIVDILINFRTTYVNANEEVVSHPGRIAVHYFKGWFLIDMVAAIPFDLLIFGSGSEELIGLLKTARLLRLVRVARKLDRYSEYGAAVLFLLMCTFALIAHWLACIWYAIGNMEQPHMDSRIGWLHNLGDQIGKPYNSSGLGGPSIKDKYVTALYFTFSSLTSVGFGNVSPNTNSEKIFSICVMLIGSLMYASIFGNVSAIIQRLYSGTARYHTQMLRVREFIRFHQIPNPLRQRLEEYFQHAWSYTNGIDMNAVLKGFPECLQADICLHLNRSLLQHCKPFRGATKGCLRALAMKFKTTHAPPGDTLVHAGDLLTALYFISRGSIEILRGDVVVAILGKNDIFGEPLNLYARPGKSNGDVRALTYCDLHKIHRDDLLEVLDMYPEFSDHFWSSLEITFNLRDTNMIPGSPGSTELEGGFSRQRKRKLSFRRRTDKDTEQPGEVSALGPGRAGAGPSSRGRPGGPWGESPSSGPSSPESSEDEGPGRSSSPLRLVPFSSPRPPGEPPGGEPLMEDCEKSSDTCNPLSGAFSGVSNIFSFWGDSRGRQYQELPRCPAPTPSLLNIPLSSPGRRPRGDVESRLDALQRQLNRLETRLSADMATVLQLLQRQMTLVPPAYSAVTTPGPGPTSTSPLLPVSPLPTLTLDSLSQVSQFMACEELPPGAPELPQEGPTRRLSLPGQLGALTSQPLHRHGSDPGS
Chain of Retinoic acid receptor RXR-alpha (Homo sapiens) (P19793 whole entry, looked up): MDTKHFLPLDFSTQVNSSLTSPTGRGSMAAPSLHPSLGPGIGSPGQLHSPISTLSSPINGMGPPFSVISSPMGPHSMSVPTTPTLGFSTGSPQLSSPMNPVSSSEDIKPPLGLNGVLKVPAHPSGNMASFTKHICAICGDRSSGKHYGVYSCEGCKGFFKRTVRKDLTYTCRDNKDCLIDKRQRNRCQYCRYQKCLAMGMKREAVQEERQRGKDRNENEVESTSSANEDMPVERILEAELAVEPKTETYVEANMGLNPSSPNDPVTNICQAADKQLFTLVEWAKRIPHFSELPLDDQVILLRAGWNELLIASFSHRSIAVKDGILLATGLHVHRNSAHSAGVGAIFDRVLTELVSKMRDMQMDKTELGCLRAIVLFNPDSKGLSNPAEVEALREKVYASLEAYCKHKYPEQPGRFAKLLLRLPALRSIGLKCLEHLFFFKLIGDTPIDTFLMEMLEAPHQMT
Chain of Thyroid hormone receptor beta (Homo sapiens) (P10828 whole entry, looked up): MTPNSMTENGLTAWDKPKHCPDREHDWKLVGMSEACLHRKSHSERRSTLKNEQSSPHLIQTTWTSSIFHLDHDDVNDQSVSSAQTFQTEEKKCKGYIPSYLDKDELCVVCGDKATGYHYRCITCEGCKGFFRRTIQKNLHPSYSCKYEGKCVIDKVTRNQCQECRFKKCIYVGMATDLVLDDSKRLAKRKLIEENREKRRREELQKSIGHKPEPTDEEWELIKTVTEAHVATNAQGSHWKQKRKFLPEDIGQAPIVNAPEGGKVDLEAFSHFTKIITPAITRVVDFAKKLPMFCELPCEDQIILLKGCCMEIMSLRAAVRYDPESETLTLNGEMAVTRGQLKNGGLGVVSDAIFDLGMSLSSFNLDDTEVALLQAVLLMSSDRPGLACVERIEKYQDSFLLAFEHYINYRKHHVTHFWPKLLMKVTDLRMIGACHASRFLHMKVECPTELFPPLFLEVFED
Chain of Vitamin D3 receptor (Homo sapiens) (P11473 whole entry, looked up): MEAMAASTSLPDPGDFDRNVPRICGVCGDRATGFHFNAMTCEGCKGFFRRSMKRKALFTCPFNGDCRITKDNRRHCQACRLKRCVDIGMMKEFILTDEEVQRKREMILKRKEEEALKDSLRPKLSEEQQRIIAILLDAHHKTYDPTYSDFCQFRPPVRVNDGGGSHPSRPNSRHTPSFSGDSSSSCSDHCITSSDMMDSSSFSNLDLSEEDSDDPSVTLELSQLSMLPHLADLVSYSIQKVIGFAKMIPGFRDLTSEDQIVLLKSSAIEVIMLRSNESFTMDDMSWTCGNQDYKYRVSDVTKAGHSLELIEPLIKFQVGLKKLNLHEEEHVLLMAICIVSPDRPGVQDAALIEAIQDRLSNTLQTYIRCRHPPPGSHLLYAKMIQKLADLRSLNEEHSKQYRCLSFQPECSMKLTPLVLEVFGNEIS
Chain of Glutaminase kidney isoform, mitochondrial (Homo sapiens) (O94925 whole entry, looked up, canonical isoform): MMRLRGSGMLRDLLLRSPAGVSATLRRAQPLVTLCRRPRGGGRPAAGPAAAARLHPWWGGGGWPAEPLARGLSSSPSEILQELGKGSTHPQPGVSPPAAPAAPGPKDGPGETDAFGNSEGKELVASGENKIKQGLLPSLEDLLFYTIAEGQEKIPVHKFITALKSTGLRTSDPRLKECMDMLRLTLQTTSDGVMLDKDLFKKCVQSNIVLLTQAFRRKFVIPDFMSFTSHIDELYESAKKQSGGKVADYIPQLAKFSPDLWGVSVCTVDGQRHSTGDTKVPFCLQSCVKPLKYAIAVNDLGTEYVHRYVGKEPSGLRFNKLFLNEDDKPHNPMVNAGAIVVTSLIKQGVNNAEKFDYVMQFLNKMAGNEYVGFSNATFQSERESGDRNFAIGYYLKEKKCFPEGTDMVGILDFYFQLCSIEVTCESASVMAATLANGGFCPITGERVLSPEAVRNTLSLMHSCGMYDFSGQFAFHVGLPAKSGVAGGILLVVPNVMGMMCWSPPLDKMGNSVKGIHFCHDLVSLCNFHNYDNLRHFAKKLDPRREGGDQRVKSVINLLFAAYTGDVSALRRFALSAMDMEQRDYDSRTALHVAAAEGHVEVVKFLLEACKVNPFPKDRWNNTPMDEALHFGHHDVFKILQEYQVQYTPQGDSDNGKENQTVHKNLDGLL

CN1CCC(=C2c3ccccc3CCc3sccc32)CC1
active: Potency [1] 10 µM

Nc1nc(Cl)nc2c1ncn2[C@H]1C[C@H](O)[C@@H](CO)O1
active: Potency [7] 27 µM
-0.421% [at 92.2 µM]: viability (% of control) [9]
inactive: outcome [2] | outcome [3] | outcome [4] | activity change % (negative = inhibition) [6] -1.32% | Potency [1] | Potency [8]
5.76%: max response [5]

CCCc1cc(=O)[nH]c(=S)[nH]1
inactive: outcome [11] | outcome [4] | activity change % (negative = inhibition) [6] 8.46% | Potency [1] | Potency [12] | Potency [13] | Potency [14]
2.58% and 1.92%: max response [5]
3.33% and 11.8%: max response [10]

CC1Cc2ccccc2N1NC(=O)c1ccc(Cl)c(S(N)(=O)=O)c1 (stereo not drawn)
inactive: Potency [1]

CN(C)c1ccc(O)c2c1C[C@H]1C[C@H]3[C@H](N(C)C)C(=O)C(C(N)=O)=C(O)[C@@]3(O)C(=O)C1=C2O
inactive: Potency [1]

Cc1cc(O)c2c(c1)C(=O)c1cc(O)cc(O)c1C2=O
1.07%: max response [5]
inactive: outcome [4] | activity change % (negative = inhibition) [6] -22% | outcome [15] | outcome [16] | outcome [17]

CCOC(=O)C1=C[C@@H](OC(CC)CC)[C@H](NC(C)=O)[C@@H](N)C1
inactive: Potency [1]

CN(C)c1ccc2nc3ccc(=[N+](C)C)cc-3sc2c1
inactive: outcome [4] | activity change % (negative = inhibition) [6] 20.5% | Potency [1] | Potency [14]
-22.9%: max response [5]
active: Potency [13] 4.05 µM

COC(=O)[C@H](Cc1ccccc1)NC(=O)[C@@H](N)CC(=O)O (H-Asp-Phe-OMe)
inactive: outcome [11] | outcome [4] | activity change % (negative = inhibition) [6] 6.56% and 1.22% | Potency [1] | Potency [12] | Potency [13] | Potency [14]
3.6% and 1.05%: max response [10]
2.63% and 8.92%: max response [5]

Cc1c(OCC(F)(F)F)ccnc1CS(=O)c1nc2ccccc2[nH]1 (stereo not drawn)
inactive: Potency [1] | Potency [12] | Potency [13] | Potency [18] | outcome [15] | outcome [16] | outcome [17]

Cc1cc(C2CCCCC2)n(O)c(=O)c1
inactive: Potency [1] | Potency [13]
active: Potency [14] 1.55 µM

Nc1cc(C(Cl)=C(Cl)Cl)c(S(N)(=O)=O)cc1S(N)(=O)=O
inactive: Potency [1] | Potency [12] | Potency [13] | Potency [14]

CC[C@]1(O)C[C@H]2CN(CCc3c([nH]c4ccccc34)[C@@](C(=O)OC)(c3cc4c(cc3OC)N(C=O)[C@H]3[C@@](O)(C(=O)OC)[C@H](OC(C)=O)[C@]5(CC)C=CCN6CC[C@]43[C@@H]65)C2)C1
inactive: Potency [1] | Potency [12] | Potency [13]
active: Potency [14] 0.0907 µM | Potency [18] 0.282 µM

O=P(O)(O)C(O)(Cn1ccnc1)P(=O)(O)O
inactive: Potency [1] | Potency [12] | Potency [13] | Potency [14] | Potency [18]

Cc1ncc([N+](=O)[O-])n1CC(C)O (stereo not drawn)
inactive: Potency [1] | Potency [13] | Potency [14]

COC(=O)C1=C(C)NC(C)=C(C(=O)OCCCN2CCC(c3ccccc3)(c3ccccc3)CC2)C1c1cccc([N+](=O)[O-])c1 (stereo not drawn)
inactive: Potency [12]
active: Potency [1] 2 µM | Potency [13] 16.1 µM | Potency [14] 10.2 µM

Nc1ccn([C@@H]2O[C@H](CO)[C@@H](O)C2O)c(=O)n1 (stereo partly drawn)
inactive: Potency [1] | Potency [12] | Potency [13] | Potency [19] | outcome [15] | outcome [16] | outcome [17]

O=C(O)c1cc(=O)c2c(OCC(O)COc3cccc4oc(C(=O)O)cc(=O)c34)cccc2o1
inactive: Potency [1] | Potency [12] | Potency [13] | Potency [14]

Cc1c(C(=O)NN2CCCCC2)nn(-c2ccc(Cl)cc2Cl)c1-c1ccc(Cl)cc1
active: Potency [1] 2.82 µM | Potency [14] 18.1 µM
inactive: Potency [12] | Potency [13]

O=c1oc2cc(O)ccc2s1
inactive: Potency [1] | Potency [12] | Potency [13] | Potency [14] | Potency [18]

C=C(c1ccc(C(=O)O)cc1)c1cc2c(cc1C)C(C)(C)CCC2(C)C
inactive: Potency [1] | Potency [13]

CCC(C)(Oc1ccc(C2(c3ccc(OC(C)(CC)C(=O)O)cc3)CCCCC2)cc1)C(=O)O (stereo not drawn)
inactive: Potency [1] | Potency [13]

CCCCCCCCOc1ccccc1C(=O)Nc1ccc(C(=O)OCC[N+](C)(CC)CC)cc1
inactive: Potency [1] | Potency [12] | Potency [13] | Potency [14] | Potency [18]

CCN(CC)CCOc1ccc(Cc2ccccc2)cc1
inactive: Potency [13] | Potency [14]
active: Potency [1] 5.01 µM

CN(C)C(=O)COC(=O)Cc1ccc(OC(=O)c2ccc(N=C(N)N)cc2)cc1
inactive: Potency [1] | Potency [12] | Potency [13] | Potency [14]

COCCCOc1ccnc(CS(=O)c2nc3ccccc3[nH]2)c1C (stereo not drawn)
inactive: Potency [1] | Potency [13]

CC(C)[C@H](N)C(=O)OCCOCn1cnc2c(=O)[nH]c(N)nc21
inactive: Potency [1] | Potency [13] | Potency [14]

O=C(NC(Cc1cc(=O)[nH]c2ccccc12)C(=O)O)c1ccc(Cl)cc1 (stereo not drawn)
inactive: Potency [1] | Potency [13] | Potency [14]

CC(S)C(=O)NCC(=O)O (stereo not drawn)
inactive: Potency [1] | Potency [12] | Potency [13] | Potency [14]

CNC[C@@H](O)[C@@H](O)[C@H](O)[C@H](O)CO
inactive: Potency [1] | Potency [12] | Potency [13] | Potency [14] | Potency [18]

C[C@H](Cn1cnc2c(N)ncnc21)OCP(=O)(O)O
inactive: Potency [1] | Potency [12] | Potency [13] | Potency [14] | Potency [18]

Cc1cc2c(s1)Nc1ccccc1N=C2N1CCN(C)CC1
inactive: Potency [1] | Potency [12] | Potency [13] | Potency [14]

CCCCCCCCCCCCCCCCCCCCCCO
inactive: Potency [1] | Potency [12] | Potency [13] | Potency [14] | Potency [18]

CCC[C@@H]1C[C@@H](C(=O)N[C@@H]([C@H]2O[C@H](SC)[C@H](O)[C@@H](O)[C@H]2O)[C@@H](C)O)N(C)C1
inactive: Potency [1] | Potency [12] | Potency [13] | Potency [14] | Potency [18]
